# Eya2 inh – qHTS Assay for Inhibitors of the Phosphatase Activity of Eya2. Protein phosphatase EYA2 (Homo sapiens), O00167. recombinant Eya2, OMFP fluorescence dephosphorylation (OMFP is methylfluorescein phosphate). Potency, µM (doses to about 76.9 µM), for inactives: top-dose activity, negative = inhibition, actives largely listed as inhibitors. 330,000 compounds, 0.006% hits; note: potency is the fitted concentration of half-maximal effect; % is set by controls: 0 for no effect and ±100 for the full control effect
#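 Eya2 (0.2 uM) preincubated 10 min at ambient with compound, then OMFP substrate added at 50 uM; 10 min reaction in 50 mM HEPES pH 7.5, 50 mM NaCl, 5 uM MgCl2, 0.05% BSA, 1 mM DTT. Fluorescence read at Ex 485/Em 525 nm.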
# D1 ag – Allosteric Agonists of the Human D1 Dopamine Receptor: qHTS; D(1A) dopamine receptor (Homo sapiens), P21728; HEK293 T-REx D1 cells, calcium flux, agonist mode; activation, % at 2 µM; 360,000 compounds, 1% hits; AID 504660, 2011; in the data active = activation above about 30%; note: 0% is about no effect
#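 Tetracycline-induced HEK293 TREx D1 cells, force-coupled to calcium signalling, were dye-loaded with a no-wash calcium kit. Compound was pin-added after a 10 s baseline. Fluorescence was read kinetically at 1 cycle/s for 180 s, with calcium rises flagged as agonism.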
# GALK inh – qHTS Assay for Inhibitors of Human Galactokinase (GALK) | Potency, µM (top dose mostly 57.5 µM), for inactives: at the highest dose activity change, negative = inhibition, hits mostly inhibitors | AID 1868, 2009 | P51570 | Purified GALK, Kinase-Glo residual ATP luminescence | 270,000 compounds, 0.007% hits; note: potency is the fitted concentration of half-maximal effect; % is set by controls: 0 for no effect and ±100 for the full control effect
#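 Galactose (100 uM) and ATP (35 uM) were turned over by 5 nM GALK for 1 h at RT. Kinase-Glo Plus then converted the remaining ATP into a luminescent signal.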
# D1 PAM – Potentiators of Human D1 Dopamine Receptor: qHTS | potentiation, % at 10 µM | 360,000 compounds, 0.036% hits | D(1A) dopamine receptor (Homo sapiens), P21728 | AID 504651, 2011 | HEK293 TREx D1 cells, calcium flux, dopamine EC20 potentiation; in the data active = potentiation above about 30%; note: 0% is about no effect
# D1 antagonist – Antagonist of Human D 1 Dopamine Receptor: qHTS; D(1A) dopamine receptor (Homo sapiens), P21728; HEK293 TREx D1 cells, calcium flux, dopamine EC80; stronger effect = lower value; activity change, negative = inhibition, % at 10 µM; 360,000 compounds, 3.2% hits; in the data active = activity change below about -30%; note: % is set by controls: 0 for no effect and ±100 for the full control effect
#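 Cells carrying a force-coupled, tetracycline-inducible human D1 receptor report calcium flux. Each well gets a 10 s baseline, compound with 180 s monitoring, then an EC80 dopamine stimulus with a second 180 s kinetic read.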
# USP2a block – qHTS Assay for Inhibitors of Ubiquitin-specific Protease USP2a Using CHOP2 as the Reporter | Ubiquitin carboxyl-terminal hydrolase 2 (Homo sapiens), O75604 | USP2 core, Ub-CHOP2 coupled fluorogenic reporter, 485/531 | 330,000 compounds, 0.01% hits | Potency, µM (series often up to 38.3 µM), without a hit: at the top dose activity change, negative = inhibition, actives largely listed as inhibitors;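 note: potency is the fitted concentration of half-maximal effect; plate controls were DMSO wells for no effect and full inhibition by NEM control for full effect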
# Target sequence (O75604 whole entry, looked up): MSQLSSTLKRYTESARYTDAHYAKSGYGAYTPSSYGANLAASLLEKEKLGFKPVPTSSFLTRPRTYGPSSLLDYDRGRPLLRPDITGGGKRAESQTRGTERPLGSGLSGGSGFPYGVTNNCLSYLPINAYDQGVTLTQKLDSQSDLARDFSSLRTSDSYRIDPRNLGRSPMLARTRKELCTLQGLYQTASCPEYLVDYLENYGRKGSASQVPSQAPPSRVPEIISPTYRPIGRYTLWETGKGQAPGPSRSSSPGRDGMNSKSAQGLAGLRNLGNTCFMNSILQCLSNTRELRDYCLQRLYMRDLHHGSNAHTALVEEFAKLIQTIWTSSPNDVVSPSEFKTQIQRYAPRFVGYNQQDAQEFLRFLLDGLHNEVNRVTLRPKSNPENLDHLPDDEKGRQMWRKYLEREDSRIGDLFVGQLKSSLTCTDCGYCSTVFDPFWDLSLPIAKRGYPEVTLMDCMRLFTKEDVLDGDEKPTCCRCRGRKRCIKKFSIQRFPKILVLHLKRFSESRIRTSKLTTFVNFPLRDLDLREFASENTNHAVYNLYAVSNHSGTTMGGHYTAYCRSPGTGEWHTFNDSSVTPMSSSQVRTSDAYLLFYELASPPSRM
#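 Deubiquitinase activity read as fluorescence (485/531 nm) after Ub-CHOP2 cleavage activates the enterokinase reporter on its substrate; USP2 core 10nM, Ub-CHOP2 and substrate 25nM each, 30min compound preincubation then 60min RT; data normalized to NEM, curves fitted.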
# The depositor's hits bear a star; . = not tested or not shown; ! = not active in a repeat. This is a sample that favours compounds with a hit; in the whole collection about 3.9% have one here. Unless noted, calls come from the whole dose curve; as a rule, active = well fitted inhibition curve with a large enough effect; inconclusive = small, poorly fitted or top-dose-only effect, or effect the other way; inactive = flat fitted curve, though single readings scatter.
SMILES,Eya2 inh,D1 ag,GALK inh,D1 PAM,D1 antagonist,USP2a block
Cc1ccc(NS(=O)(=O)c2cc(C(=O)NCc3ccccn3)ccc2Cl)cc1C,0.1%,0.8,-4.9%,-4.5,-30.9*,0.0%
O=C(COC(=O)C1CCC1)Nc1ccc(Oc2ccccc2)cc1,-1.9%,4.3,0.2%,-1.6,-14.0,-0.5%
CCOC(=O)C(CCCOc1cccc(OC)c1)C(=O)OCC,5.7%,9.9,3.6%,-0.2,-34.3*,-0.6%
O=C(Nc1ccc2c(c1)CCCN2C(=O)c1cccs1)c1c(F)cccc1Cl,1.3%,1.2,7.6%,-9.0,-44.1*,1.3%
Cc1nc2ccc(NC(=O)c3ccc(S(=O)(=O)N(C)c4ccccc4)cc3)cc2s1,-0.6%,8.7,1.0%,-4.5,-34.6*,-0.4%
CCN(CC)CCn1c2c(c(SCC(=O)Nc3cccc(C(F)(F)F)c3)nc1=O)CCC2,.,47.6*,.,-1.9,.,.
CCCCOc1ccc(-c2nc(/C=N/c3nccs3)c(O)o2)cc1,-2.3%,8.3,0.1%,1.3,17.4,5.4%
Cc1ccc(-n2c(=S)[nH]c3nc4c(cc3c2=O)COC(C)(C)C4)cc1,1.3%,1.2,.,-10.4,-48.1*,-0.1%
COc1ccc(/C(O)=C2\C(=O)C(=O)N(Cc3ccco3)C2c2cc(OC)ccc2OC)cc1 (stereo not drawn),10.2%,1.0,0.2%,1.4,-30.5*,9.0%
CCOc1ccccc1C(=O)N1CCN(CCc2ccccn2)CC1,.,-1.6,.,-0.4,-10.4,.
CCOc1ccc(-c2c(C)nn3c(C)c(C(=O)Nc4cc(C)cc(C)c4)cnc23)cc1OCC,.,3.9,.,-5.7,7.7,.
Cc1ccc(-c2nnc(Nc3ccc(CC(N)=O)cc3)c3ccccc23)cc1S(=O)(=O)NCCO,2.3%,-0.4,-0.8%,-7.7,4.8,-1.2%
COc1ccc(OC)c(CCNC(=O)c2c(C)oc3ncn(C)c(=O)c23)c1,.,0.7,.,-7.2,-30.6*,.
O=C(NCCc1ccc(Cl)cc1)C(=O)NCC(c1ccco1)S(=O)(=O)c1ccc(Cl)cc1 (stereo not drawn),.,7.6,.,-4.7,.,.
CC1=CC(=C(C#N)c2nc3ccccc3s2)C=C(C)N1CC1CCCO1 (stereo not drawn),-8.9%,42.6*,10.8%,-5.5,6.5,-4.6%
O=C(Nc1ccnn1C1CCN(Cc2ccccn2)CC1)c1cccc(F)c1,-4.3%,1.6,-2.8%,-18.1,-38.1*,1.1%
CC(C)OC(=O)CSc1nnc(-c2cccnc2)n1N,-2.1%,2.2,2.1%,-5.4,-30.6*,0.1%
CCOc1ccc(NC(=O)CSC2=Nc3ccccc3C3=NC(CC(=O)NCc4ccc5c(c4)OCO5)C(=O)N23)cc1 (stereo not drawn),.,1.1,.,-4.1,-30.1*,.
CCOc1ccc(N2C(=O)/C(=C/c3ccccc3)N=C2SC)cc1,5.6%,2.6,-1.7%,-2.6,-1.3,1.5%
Cc1ccc(S(=O)(=O)CCC(=O)N(C)C2CCCCC2)cc1,-15.0%,-0.3,0.2%,-2.8,-41.8*,-4.5%
Cc1ccc(Cl)cc1N1CCN(C(=O)c2ccc3c(c2)N(Cc2ccccc2F)C(=O)c2ccccc2S3=O)CC1 (stereo not drawn),.,3.2,.,4.7,7.3,.
COc1ccc(Br)cc1CNC(=O)C1CCCN(S(=O)(=O)N2CC(C)CC(C)C2)C1 (stereo not drawn),7.3%,4.1,-3.3%,-3.5,-32.6*,9.2%
Cc1ccc(CNc2ccc(-c3nc(-c4ccccn4)no3)cc2[N+](=O)[O-])cc1,.,7.2,.,-1.8,-8.9,.
O=C(Cn1c(=O)n(Cc2ccccc2)c(=O)c2oc3ccccc3c21)Nc1ccc(Cl)cc1,.,1.8,.,-2.9,14.0,.
CCOc1ccc2nc(/N=C/c3nc(-c4ccc(Br)cc4)oc3O)sc2c1,3.2%,37.1*,0.5%,-10.7,9.3,0.0%
SMILES,Eya2 inh,D1 ag,GALK inh,D1 PAM,D1 antagonist,USP2a block
CCNc1nc(Cl)nc(NCCOc2ccc(C)cc2)n1,0.4%,3.1,0.4%,-4.8,2.2,1.4%
Cc1c(C(=O)NCCc2ccccc2)cccc1-n1cnc2cccnc21,.,-1.1,.,-2.9,-32.0*,.
CCOC(=O)C1CCCN(C(=O)c2cc3cc(F)ccc3[nH]2)C1 (stereo not drawn),-4.3%,7.9,1.1%,-7.0,-23.6,0.5%
O=S(=O)(Nc1cc(Cl)ccc1-n1cncn1)c1ccccc1Cl,3.8%,2.0,.,2.5,-2.8,-0.8%
COc1cccc(NC(=O)CSc2nc(-c3ccccc3Cl)nc3c2Cc2c(CO)cnc(C)c2O3)c1,.,0.9,.,-2.7,7.3,.
C=CCc1cc(F)c(S(=O)(=O)N2CCN(S(=O)(=O)c3ccc4c(c3)OCCO4)CC2)cc1F,.,1.9,.,-1.4,-5.7,.
Cc1ccc(CNC(=O)C2CCC(CNS(=O)(=O)c3cccc4cccnc34)CC2)cc1 (stereo not drawn),9.0%,8.1,-3.5%,-4.7,-0.3,2.7%
Cc1nn(-c2ccccc2)c2sc(C(=O)Nc3ccc(Cl)cc3Cl)cc12,.,-1.4,.,2.9,-82.8*,.
CC(C)(C)OC(=O)N1CCC2(CC1)Oc1ccc(F)cc1C(=O)C21CC(c2cccnc2)=NO1 (stereo not drawn),-15.6%,1.4,5.1%,-3.8,-90.6*,0.2%
CCc1ccc(NC(=O)Nc2cccc(OC)c2)cc1,-8.9%,9.0,1.5%,-1.1,-31.4*,8.1%
COc1ccc(-n2ccnc2CN2CCCC(CO)(Cc3cccc(OC)c3)C2)cc1 (stereo not drawn),2.4%,-0.1,0.9%,-4.1,-5.6,-0.2%
c1ccc(-n2nnnc2-n2ccnc2)cc1,-13.3%,0.6,-0.2%,-0.1,-96.8*,2.8%
Cn1c(SCC(=O)N2CCCc3ccccc32)ncc(C(=O)Nc2ccc(Cl)cc2)c1=O,.,0.3,.,-1.4,.,.
CC(=O)c1ccc(NC(=S)NC(=O)Cc2ccc(Cl)cc2)cc1,-11.5%,41.2*,.,3.0,-0.8,4.1%
CCN(CC)CCCNC(=O)c1cn(CC)c2ccc(S(=O)(=O)N3CCC(C)CC3)cc2c1=O,.,0.0,.,3.9,-20.4,.
CCn1nnc2cc(C(=O)Nc3ccc(C)c(Cl)c3)ccc21,.,2.1,.,-0.1,1.6,.
CCN1CCN(c2ccc(S(=O)(=O)N3CCCCC3)cc2NC(=O)COc2cc(C)ccc2Cl)CC1,6.6%,11.3,.,2.2,7.7,-4.8%
Cc1ccc2c(c1)C(Cc1ccccc1F)C(=O)N2 (stereo not drawn),.,2.2,.,-2.2,-46.3*,.
CCOc1ccc(NS(=O)(=O)c2ccc3[nH]cc(C(=O)NCc4ccco4)c(=O)c3c2)cc1,.,0.3,.,1.7,-47.8*,.
